Experiment in all cases: NCI-60 one-dose screen, 48 h (100 = growth as untreated, 0 = no growth, -100 = all killed)
One experiment deals with SR leukemia. The note with it: 10 µM unless noted.
The test system of another experiment is RPMI-8226 leukemia. The note with it: 10 µM unless noted.
A further experiment concerns OVCAR-8 ovarian. The note with it: 10 µM unless noted.
The test system of another experiment is OVCAR-5 ovarian. The note with it: 10 µM unless noted.
The subject of a further experiment is OVCAR-4 ovarian. The note with it: 10 µM unless noted.
For another experiment, the system named is SK-OV-3 ovarian. Particulars: 10 µM unless noted.
The subject of the next experiment is IGROV1 ovarian. Particulars: 10 µM unless noted.
Another experiment relates to OVCAR-3 ovarian. Particulars: 10 µM unless noted.
The test system of another experiment is HS 578T breast. The note with it: 10 µM unless noted.
A further experiment deals with NCI/ADR-RES ovarian. The note with it: 10 µM unless noted.
The test system of the next experiment is BT-549 breast. Particulars: 10 µM unless noted.
In a further experiment the test system is MDA-MB-435 melanoma. The note with it: 10 µM unless noted.
A further experiment has as its system SW-620 colon. Particulars: 10 µM unless noted.
The subject of the next experiment is MCF7 breast.
A further experiment has as its system HCT-116 colon. Particulars: 10 µM unless noted.
For a further experiment, the system named is HCC-2998 colon. Particulars: 10 µM unless noted.
Another experiment concerns KM12 colon. The note with it: 10 µM unless noted.
In a further experiment the test system is T-47D breast. Particulars: 10 µM unless noted.

Values joined by “and” are separate entries in the source; they are usually repeats but may differ in a detail not shown here. Equal values may be shown once. Compounds without any hit were thinned out: in the full panel of roughly 83,000, 20% have a hit.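 In brief: 96-well plates, 48 h treatment, single concentration, percent growth endpoint.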 Active and inactive are the calls of the source. Rule for the calls: active = growth percent below 10; inactive = the rest.

The results in this text go back to PubChem BioAssay (NCI).

For `CC(C)(C)CC(N)=O`, the growth is 102% (inactive) with SR leukemia; 107% (inactive) in the experiment with RPMI-8226 leukemia; 97.7% (inactive) with OVCAR-8 ovarian; 102% (inactive) in the experiment with OVCAR-5 ovarian; 100% (inactive) in the experiment on OVCAR-4 ovarian; 88.2% (inactive) in the experiment on SK-OV-3 ovarian. Also, the growth in the experiment on IGROV1 ovarian is 112% (inactive); in the experiment on OVCAR-3 ovarian, 110% (inactive); in the experiment with HS 578T breast, 106% (inactive); with NCI/ADR-RES ovarian it was 102% (inactive); in the experiment with BT-549 breast, 75.3% (inactive); in the experiment on MDA-MB-435 melanoma, 109% (inactive). Moreover, the growth in the experiment with SW-620 colon was 102% (inactive); in the experiment on MCF7 breast (10 µM), 85.9% (inactive); with MCF7 breast (100 µM) it was 85.2% (inactive) and 8.62% (active); in the experiment with HCT-116 colon it was 93.6% (inactive); with HCC-2998 colon, 106% (inactive); with KM12 colon, 109% (inactive).
Take `COc1ccc2c(c1)CCNC21C(=O)Nc2c(Br)cc(Br)cc21` (configuration not stated): the growth in the experiment with SR leukemia is 96.4% (inactive); in the experiment with RPMI-8226 leukemia it was 106% (inactive); with OVCAR-8 ovarian, 101% (inactive); with OVCAR-5 ovarian it was 91.3% (inactive); in the experiment with OVCAR-4 ovarian, 95.2% (inactive); with SK-OV-3 ovarian, 84.2% (inactive). In addition, the growth in the experiment on IGROV1 ovarian was 82.4% (inactive); in the experiment on OVCAR-3 ovarian, 101% (inactive); in the experiment on HS 578T breast it was 94.8% (inactive); with NCI/ADR-RES ovarian, 104% (inactive); with BT-549 breast it was 103% (inactive); with MDA-MB-435 melanoma, 101% (inactive). In addition, the growth was 97.4% (inactive) in the experiment on SW-620 colon; 101% (inactive) with MCF7 breast (10 µM unless noted); 103% (inactive) in the experiment on HCT-116 colon; 105% (inactive) in the experiment with HCC-2998 colon; 104% (inactive) with KM12 colon.
`CCN(CC)CCOc1ccccc1C`: the growth in the experiment on SR leukemia was 111% (inactive); in the experiment with RPMI-8226 leukemia, 103% (inactive); with OVCAR-8 ovarian it was 102% (inactive); in the experiment on OVCAR-5 ovarian it was 97.2% (inactive); with OVCAR-4 ovarian, 111% (inactive); in the experiment on SK-OV-3 ovarian it was 103% (inactive). The growth in the experiment on IGROV1 ovarian was 109% (inactive); in the experiment on OVCAR-3 ovarian, 117% (inactive); with HS 578T breast it was 119% (inactive); with NCI/ADR-RES ovarian, 124% (inactive); with T-47D breast it was 98.3% (inactive); in the experiment with BT-549 breast, 102% (inactive). Moreover, the growth is 107% (inactive) in the experiment with SW-620 colon; 100% (inactive) with MCF7 breast (10 µM unless noted); 98.3% (inactive) with HCT-116 colon; 107% (inactive) in the experiment on HCC-2998 colon; 107% (inactive) in the experiment on KM12 colon.
With `CC1(Cc2ccccc2)CC2=C(C(=O)O1)C(c1ccccc1)NC(=O)N2` (configuration not stated), the growth in the experiment with SR leukemia was 76.6% (inactive); in the experiment with RPMI-8226 leukemia, 94% (inactive); in the experiment with OVCAR-8 ovarian it was 104% (inactive); in the experiment on OVCAR-5 ovarian, 81.2% (inactive); in the experiment on OVCAR-4 ovarian, 108% (inactive); with SK-OV-3 ovarian, 98.8% (inactive). In addition, the growth was 118% (inactive) with IGROV1 ovarian; 109% (inactive) with OVCAR-3 ovarian; 109% (inactive) in the experiment with HS 578T breast; 106% (inactive) in the experiment on NCI/ADR-RES ovarian; 104% (inactive) with BT-549 breast; 99.4% (inactive) in the experiment on MDA-MB-435 melanoma. Also, the growth in the experiment on SW-620 colon was 106% (inactive); with MCF7 breast (10 µM unless noted), 105% (inactive); in the experiment on HCT-116 colon, 86.9% (inactive); in the experiment on HCC-2998 colon it was 94.9% (inactive); in the experiment with KM12 colon, 107% (inactive).
As for `CC12CCC(C(=O)CC1=O)C2(C)C` (configuration not stated), the growth is 122% (inactive) and 93% (inactive) in the experiment on SR leukemia; 101% (inactive) and 94.2% (inactive) in the experiment with RPMI-8226 leukemia; 103% (inactive) and 99.5% (inactive) in the experiment on OVCAR-8 ovarian; 101% (inactive) and 106% (inactive) in the experiment with OVCAR-5 ovarian; 101% (inactive) in the experiment with OVCAR-4 ovarian; 104% (inactive) and 105% (inactive) with SK-OV-3 ovarian. Further, the growth with IGROV1 ovarian is 110% (inactive) and 104% (inactive); in the experiment with OVCAR-3 ovarian, 105% (inactive) and 106% (inactive); with HS 578T breast it was 108% (inactive) and 120% (inactive); in the experiment on NCI/ADR-RES ovarian it was 111% (inactive) and 103% (inactive); in the experiment with T-47D breast, 105% (inactive) and 93.4% (inactive); with BT-549 breast, 110% (inactive) and 104% (inactive). In addition, the growth with SW-620 colon was 105% (inactive) and 109% (inactive); in the experiment on MCF7 breast (10 µM unless noted) it was 103% (inactive) and 98.4% (inactive); with HCT-116 colon, 106% (inactive) and 97.1% (inactive); in the experiment with HCC-2998 colon it was 108% (inactive) and 98.5% (inactive); in the experiment with KM12 colon, 108% (inactive) and 101% (inactive).
Turning to `CC(=O)c1c(C)nc2ccccc2c1/C=C/c1cccc(C)c1`, the growth in the experiment with SR leukemia was 23.3% (inactive); in the experiment on RPMI-8226 leukemia, 56% (inactive); in the experiment with OVCAR-8 ovarian it was 69.4% (inactive); in the experiment on OVCAR-5 ovarian, 83.6% (inactive); with OVCAR-4 ovarian, 67.2% (inactive); with SK-OV-3 ovarian it was 69.7% (inactive). In addition, the growth is 48.1% (inactive) in the experiment on IGROV1 ovarian; 45.5% (inactive) with OVCAR-3 ovarian; 62.5% (inactive) with HS 578T breast; 29.8% (inactive) in the experiment on NCI/ADR-RES ovarian; 38.6% (inactive) with T-47D breast; 64.2% (inactive) with BT-549 breast. Besides, the growth is 29.4% (inactive) in the experiment with SW-620 colon; 24.2% (inactive) in the experiment on MCF7 breast (10 µM unless noted); 32.9% (inactive) with HCT-116 colon; 79.4% (inactive) in the experiment on HCC-2998 colon; 52.1% (inactive) with KM12 colon.
Take `CC(=O)Nc1c(I)c(NC(C)=O)c(I)c(C(=O)O)c1I`: the growth with SR leukemia is 86.7% (inactive) and 80.5% (inactive); with RPMI-8226 leukemia, 106% (inactive) and 112% (inactive); in the experiment with OVCAR-8 ovarian, 101% (inactive) and 96.3% (inactive); in the experiment on OVCAR-5 ovarian it was 102% (inactive) and 108% (inactive); in the experiment with OVCAR-4 ovarian, 90.4% (inactive); with SK-OV-3 ovarian, 105% (inactive) and 110% (inactive). The growth with IGROV1 ovarian is 108% (inactive); in the experiment with OVCAR-3 ovarian, 111% (inactive) and 116% (inactive); with HS 578T breast, 105% (inactive) and 171% (inactive); in the experiment with NCI/ADR-RES ovarian, 106% (inactive) and 109% (inactive); with T-47D breast, 96.6% (inactive) and 102% (inactive); with BT-549 breast, 101% (inactive) and 97.9% (inactive). For the same molecule, the growth with SW-620 colon is 102% (inactive) and 117% (inactive); with MCF7 breast (10 µM unless noted), 98.6% (inactive) and 96.9% (inactive); in the experiment with HCT-116 colon it was 110% (inactive) and 93% (inactive); with HCC-2998 colon, 106% (inactive); with KM12 colon, 104% (inactive) and 123% (inactive).
With `O=[N+]([O-])c1ccc(S(=O)Cc2ccccc2)c([N+](=O)[O-])c1` (configuration not stated), the growth is 1.64% (active) and -8.84% (active) in the experiment with SR leukemia; 72.8% (inactive) and 27.5% (inactive) in the experiment on RPMI-8226 leukemia; 45.8% (inactive) and 94.9% (inactive) with OVCAR-8 ovarian; 82.4% (inactive) and 93.3% (inactive) in the experiment with OVCAR-5 ovarian; 59.7% (inactive) and 1.6% (active) in the experiment on OVCAR-4 ovarian; 104% (inactive) and 109% (inactive) with SK-OV-3 ovarian. Also, the growth in the experiment with IGROV1 ovarian was 89.9% (inactive) and 106% (inactive); in the experiment with OVCAR-3 ovarian, 13.9% (inactive) and -74.6% (active); with HS 578T breast, 118% (inactive) and 95.2% (inactive); with NCI/ADR-RES ovarian, 90.9% (inactive) and 90.6% (inactive); in the experiment with T-47D breast, 29.7% (inactive) and -21.4% (active); in the experiment on BT-549 breast, 66.3% (inactive) and 67.5% (inactive). For the same molecule, the growth was -71.3% (active) and -38.1% (active) with SW-620 colon; 41.1% (inactive) and 5.89% (active) in the experiment on MCF7 breast (10 µM unless noted); -88.5% (active) and -82.3% (active) with HCT-116 colon; 97.2% (inactive) and 97.5% (inactive) with HCC-2998 colon; 77.1% (inactive) and 101% (inactive) in the experiment on KM12 colon.
